{"source": "PubChem BioAssay AID862", "about": "(The Scripps Research Institute Molecular Screening Center, 2007)", "note": "The campaign covered roughly 190,000 compounds. About 1,700 (0.89%) were called active. Many of the other results were omitted from the sample, so actives are more common in it than they were. Unmarked numbers belong to inactive results.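 The calls were made as follows: active = inhibition above the mean inhibition across all screened compounds plus 3 SD (cut at about 44% in these data); inactive = the rest.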"}
{"experiment": "blockers of STAT3 transcriptional signaling – U3A cells, luciferase, luminescence, MLSCN library, primary screen (AID 862);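 also: 0% = DMSO only wells and 100% = 100 µM nifuroxazide control wells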", "conditions": "IL-6 STAT3-luciferase reporter, at 5.5 µM, active compounds read high, host cell line lacks STAT1"}
{"compound": "CC(OC(=O)c1ccc2ccccc2n1)C(=O)c1ccccc1", "note": "(stereo not drawn)", "inhibition": "-6.4%"}
{"compound": "Cc1cccc(C(=O)OC(C)CN2CCN(C)CC2)c1", "note": "(stereo not drawn)", "inhibition": "6.7%"}
{"compound": "Nc1ncc(-c2cc3ccccc3oc2=O)s1", "inhibition": "14.8%"}
{"compound": "N/C(=N\\OC(=O)c1ccc2c(c1)OCO2)c1ccc(Br)cc1", "inhibition": "9.8%"}
{"compound": "c1c2c(cc3sc(N4CCCCC4)nc13)OCCO2", "inhibition": "89.7% (active)"}
{"compound": "COc1ccc(OCc2cccc(C(=O)N3CCCC3)c2)cc1", "inhibition": "29%"}
{"compound": "c1ccc(-c2nc(NCc3ccco3)c3ccccc3n2)cc1", "inhibition": "-1%"}
{"compound": "Cc1cc(C)c2c(n1)sc1c(=O)n(-c3ccccc3)c(=O)[nH]c12", "inhibition": "1.2%"}
{"compound": "OCCC1CN(Cc2ccc(Oc3ncccn3)cc2)CCN1CCc1ccccc1", "note": "(stereo not drawn)", "inhibition": "4.1%"}
{"compound": "CCOC(=O)N1CCC(NC(=O)C(NS(=O)(=O)c2ccc3c(c2)CCN3C(=O)CC)C(C)C)CC1", "note": "(stereo not drawn)", "inhibition": "8.6%"}
{"compound": "COc1ccc2oc(C)c(NC(C)=O)c2c1", "inhibition": "4.1%"}
{"compound": "O=c1[nH]c(CN2CCOCC2)nc2cc(Cl)ccc12", "inhibition": "4.9%"}
{"compound": "COc1ccc(Nc2ncc(F)c(N3CCOCC3)n2)cc1", "inhibition": "50.7% (active)"}
{"compound": "O=c1cc(CSc2ccc(Cl)cc2)nc(N2CCOCC2)[nH]1", "inhibition": "-7.4%"}
{"compound": "COc1ccc(OCC(=O)Nc2nnc(-c3ccco3)s2)cc1", "inhibition": "-12.3%"}
{"compound": "COc1ccc(NC(=O)CSc2nc(C)cs2)cc1", "inhibition": "10.5%"}
{"compound": "C=CCn1c(C)cc(C2=NNC(=NCC)SC2)c1C", "inhibition": "108% (active)"}
{"compound": "Cc1csc(SCC(=O)Nc2sccc2C#N)n1", "inhibition": "44.3% (active)"}
{"compound": "NC1=NC(=O)S/C1=C\\c1ccc(O)cc1", "inhibition": "3.3%"}
{"compound": "Cn1c(SCC(=O)N2CCCc3ccccc32)nc2ccccc2c1=O", "inhibition": "62.3% (active)"}
{"compound": "Cc1cccc(OCCNC(=S)NC(=O)c2cccnc2)c1", "inhibition": "-5%"}
{"compound": "COc1ccccc1NC(=O)c1c(Br)cnn1C", "inhibition": "25.4%"}
{"compound": "O=C(c1cc(=O)c2ccccc2o1)N1CCN(c2ccccc2)CC1", "inhibition": "4.4%"}
{"compound": "COc1cc(OC)cc(C(=O)Nc2ccc(S(=O)(=O)Nc3cc(C)on3)cc2)c1", "inhibition": "20.2%"}
{"compound": "CCOC(=O)CNC(=O)CSc1ccc2nnc(-c3cccnc3)n2n1", "inhibition": "-10.3%"}
{"compound": "CCOc1ccc(NC(=O)CC2C(=O)N(c3ccccc3)C(=O)N2CCOC)cc1", "note": "(stereo not drawn)", "inhibition": "-0.8%"}
{"compound": "CCCCSc1nnc(-c2ccc(C)cc2)o1", "inhibition": "28.9%"}
{"compound": "Cc1ccc(Cn2ccc(NC(=O)c3cc(C(C)C)on3)n2)cc1", "inhibition": "15.3%"}
{"compound": "Cn1c(SCC(=O)Nc2ccc(Br)cc2F)nnc1-c1ccco1", "inhibition": "7.9%"}
{"compound": "O=C(Nc1ccn(Cc2ccccc2)n1)c1n[nH]c([N+](=O)[O-])c1Cl", "inhibition": "53.5% (active)"}
{"compound": "CCc1cc(-c2n[nH]c(=S)n2CC(C)C)cs1", "inhibition": "5%"}
{"compound": "CN(C)C(CNC(=O)c1cccc(C#N)c1)c1ccco1", "note": "(stereo not drawn)", "inhibition": "5.3%"}
{"compound": "CCn1c2ccccc2c2cc(NC(=O)COC(=O)c3cc(S(=O)(=O)N4CCCCC4)ccc3Cl)ccc21", "inhibition": "4%"}
{"compound": "Fc1ccc(CNCc2ccc(Br)cc2)cc1", "inhibition": "19.2%"}
{"compound": "Cc1cc(NC(=O)c2cc(-c3cccs3)on2)nn1Cc1ccc(Cl)cc1", "inhibition": "47.2% (active)"}
{"compound": "COC(=O)Cc1ccc(OCC(=O)Nc2ccc(OC(F)(F)F)cc2)cc1", "inhibition": "-10.9%"}
{"compound": "CC(C)CNC(=O)CC(NCC(C)C)C(=O)O", "note": "(stereo not drawn)", "inhibition": "17.2%"}
{"compound": "Cc1ccc(OCC(=O)Nc2ccc(S(=O)(=O)Nc3ccccn3)cc2)cc1", "inhibition": "4.3%"}
{"compound": "Cc1csc(NC(=O)Nc2ccccc2[N+](=O)[O-])n1", "inhibition": "-24.9%"}
{"compound": "Cn1c(-c2ccc(C(=O)c3ccccc3)s2)nc2ccccc21", "inhibition": "49.1% (active)"}
{"compound": "Cc1ccnc(NC(=O)c2ccoc2C)c1", "inhibition": "10.5%"}
{"compound": "Cc1ccc(C(=O)Cc2nnc(C)s2)cc1", "inhibition": "-4.3%"}
{"compound": "COCC(C)NC(=O)CSc1nc2nn(-c3ccccc3)c(=O)c-2c2n1CCCCC2", "note": "(stereo not drawn)", "inhibition": "2.7%"}
{"compound": "N#Cc1nc(Cc2ccccc2)oc1NCCc1ccccc1", "inhibition": "-13.4%"}
{"compound": "OCCn1c(-c2ccccc2)csc1=Nc1ccccc1", "inhibition": "46.5% (active)"}
{"compound": "Cc1ccc(CCCOC(=O)C[N+]2(C)CCCC2)cc1", "inhibition": "-9.5%"}
{"compound": "CN1c2ccccc2-c2nc3ccccc3n2C1c1ccco1", "note": "(stereo not drawn)", "inhibition": "14%"}
{"compound": "O=C(/C=C\\NCC(=O)c1ccccc1)c1ccccc1", "inhibition": "22.1%"}
{"compound": "O=C(Nc1ccccc1Cc1ccccc1)c1ccc2c(c1)SC1=NS(=O)(=O)CCN12", "inhibition": "-8.5%"}
{"compound": "O=C(CN1CCN(c2ccccn2)CC1)N1CCc2ccccc21", "inhibition": "1.6%"}
{"compound": "S=C(NN=C1CCN(Cc2ccccc2)CC1)NC1CCCCC1", "inhibition": "-0.1%"}
{"compound": "CCOc1c(Cl)cc(/C=N/O)cc1OC", "inhibition": "1.3%"}
{"compound": "CN1C(=O)/C(=C/c2ccco2)SC1=Nc1cccc(C(=O)O)c1", "inhibition": "3.5%"}
{"compound": "Cc1ccc(-n2ncc3c(=O)[nH]cnc32)c(C)c1", "inhibition": "10.7%"}
{"compound": "Cc1cc(C(=O)CSc2nc(N)cc(=O)[nH]2)c(C)n1CCc1ccc(Cl)cc1", "inhibition": "43.7% (active)"}
{"compound": "Cc1noc(C)c1COc1cccc(C(=O)Nc2cccnc2)c1", "inhibition": "14.6%"}
{"compound": "CN(C)CCOCCOc1ccc(Cl)c2ccccc12", "inhibition": "9.5%"}
{"compound": "COc1ccc(S(=O)(=O)Nc2ccc3oc(C)c(C(C)=O)c3c2)cc1", "inhibition": "46% (active)"}
{"compound": "CN(C)CCNC(CC(=O)Nc1ccc(Cl)c(Cl)c1)C(=O)O", "note": "(stereo not drawn)", "inhibition": "5.8%"}
{"compound": "S=c1[nH]nc(Nc2ccccc2)s1", "inhibition": "12%"}
{"compound": "CC[C@H]1CN2CCc3cc(OC)c(OC)cc3[C@@H]2C[C@@H]1C[C@H]1NCCc2cc(OC)c(OC)cc21", "inhibition": "101% (active)"}
{"compound": "O=c1oc2ccccc2cc1-c1cn(-c2ccccc2)c(=S)[nH]1", "inhibition": "108% (active)"}
{"compound": "COc1ccc(C(=O)CSc2nnc(-c3ccco3)o2)cc1", "inhibition": "2.9%"}
